PubChem BioAssay
The source made the active and inactive calls.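 How the source made its calls, unless noted: active means inhibition above 20% together with a positive visual image hit; inconclusive means visual image hit but inhibition not above 20%; inactive means no visual image hit.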

How the values were obtained:
[1] = inhibitors of TNFa-induced NFkB p65 translocation, primary screen, imaging, HUVEC, MLSMR starter and 10KST1 sets (AID 438); settings: HUVEC TNFa-induced p65 nuclear translocation; cell count: measured here: nuclei count (cytotoxicity indicator), at 2.08 µM; inhibition: at 2 µM, stronger effect = higher value, 0% TNFa-plus-vehicle, 100% no-TNFa wells;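 further: compound added about 3h40 before a 20 min TNFalpha stimulation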;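 on inhibition: signal is the nuclear over cytoplasmic p65 intensity ratio per well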
[2] = reduction of polyQ htt aggregates in cells – imaging, exon1htt(103Q)mCFP cells, high-content imaging, primary screen (AID 483;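 active means visual image review flags a hit and inhibition of aggregation exceeds 20%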;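 further: compound exposure lasted 3 days before fixation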;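 on nuclei count: percent of the per-plate median nuclei count of sample wells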); settings: exon1htt(103Q)mCFP cell line, aggregate imaging, at 2 µM; inhibition of aggregation: stronger effect = higher value; nuclei count: measured here: cell count, toxicity
[3] = endothelial E-selectin expression blockers – imaging, HUVEC, immunofluorescence, MLSMR starter and 10KST1 sets, primary screen (AID 487;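 active means visually confirmed hit in the image check and inhibition above 20%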;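 on inhibition: signal is fraction of cell area covered by stained E-selectin grains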;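 on nuclei count: 100% = median nuclei count of all wells on the same plate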); settings: HUVEC TNFalpha-induced E-selectin immunofluorescence imaging, at 2 µM; inhibition: stronger effect = higher value; nuclei count: measured here: cell number, toxicity
[4] = target: Voltage-gated potassium channel subunit beta-2 (Rattus norvegicus) (UniProt P62483); assay: inhibitors of rat Kvbeta2 reductase activity – biochemical, NADPH fluorescence, primary screen (AID 622;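 active means fluorescence slope higher than the sample average by over 3 SD, cut at about -0.22 in these data, passing the limit was not always enough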;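 further: slope of raw intensity against log time taken from 70 to 1610 s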); settings: recombinant KvBeta, 4-cyanobenzaldehyde reduction, at 10 µM, stronger effect = higher value
[5] = target: Voltage-gated potassium channel subunit beta-2 (Rattus norvegicus) (UniProt P62483); assay: enhancers of rat Kvbeta2 NADPH turnover – biochemical, NADPH fluorescence, primary screen (AID 623;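 active means NADPH fluorescence slope more negative than the mean of all samples by about 3 SD, 99.7% confidence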;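 further: fluorescence intensity change per second fitted from 20 to 320 s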); settings: Recombinant KvBeta, NADPH fluorescence decrease slope, 10 min; at 10 µM; stronger effect = lower value
[6] = target: Alpha-2C adrenergic receptor (Homo sapiens) (UniProt P18825); assay: compounds altering alpha2C-coupled GIRK flux – cell-based, HEK293 alpha2C/GIRK1/2, thallium flux, primary screen (AID 624;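 active means fluorescence slope after compound addition differing from the mean of all screened samples at 99.7% confidence, in either direction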;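 further: slope of fluorescence ratio to pre-addition baseline per second over 15 to 24 s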); settings: thallium flux BTC fluorescence, at 10 µM, actives lie on both sides
[7] = blockers of RIG-like receptor reporter activation – cell-based, Sendai virus stimulus, luciferase, 10K MLSCN set, TLR/RLR signaling modifier project, primary screen (AID 602276;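 active means inhibition at or above 50% at 10 µM; inactive means inhibition below 50%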;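 further: firefly luciferase from ISG56 promoter only with Renilla not read in this screen; 0% = Sendai virus plus DMSO and 100% = medium plus DMSO without virus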); settings: HEK293 RL24 IRF3 luciferase reporter, at 10 µM, stronger effect = higher value
[8] = TLR3 IRF3 reporter activation blockers – cell-based, poly I:C stimulus, luciferase, 10K MLSCN set, primary screen (AID 602277;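 active means inhibition of the reporter signal at or above 50%; inactive means inhibition below 50%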); settings: HEK293-TLR3 RL24 IRF3 luciferase reporter, at 10 µM, stronger effect = higher value

Sequence of Alpha-2C adrenergic receptor (Homo sapiens) (P18825 whole entry, looked up): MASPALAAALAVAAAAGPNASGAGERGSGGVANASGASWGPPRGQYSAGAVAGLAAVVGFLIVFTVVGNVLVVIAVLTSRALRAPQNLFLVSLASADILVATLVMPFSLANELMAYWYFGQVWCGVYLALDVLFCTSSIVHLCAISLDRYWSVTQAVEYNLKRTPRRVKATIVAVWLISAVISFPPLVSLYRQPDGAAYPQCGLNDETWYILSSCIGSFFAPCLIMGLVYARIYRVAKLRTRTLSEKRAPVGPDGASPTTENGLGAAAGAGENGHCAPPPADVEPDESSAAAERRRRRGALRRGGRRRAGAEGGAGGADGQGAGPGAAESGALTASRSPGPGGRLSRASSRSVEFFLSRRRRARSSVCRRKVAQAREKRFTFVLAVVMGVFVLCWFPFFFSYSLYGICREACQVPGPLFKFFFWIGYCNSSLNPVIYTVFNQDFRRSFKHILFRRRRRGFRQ
Sequence of Voltage-gated potassium channel subunit beta-2 (Rattus norvegicus) (P62483 whole entry, looked up): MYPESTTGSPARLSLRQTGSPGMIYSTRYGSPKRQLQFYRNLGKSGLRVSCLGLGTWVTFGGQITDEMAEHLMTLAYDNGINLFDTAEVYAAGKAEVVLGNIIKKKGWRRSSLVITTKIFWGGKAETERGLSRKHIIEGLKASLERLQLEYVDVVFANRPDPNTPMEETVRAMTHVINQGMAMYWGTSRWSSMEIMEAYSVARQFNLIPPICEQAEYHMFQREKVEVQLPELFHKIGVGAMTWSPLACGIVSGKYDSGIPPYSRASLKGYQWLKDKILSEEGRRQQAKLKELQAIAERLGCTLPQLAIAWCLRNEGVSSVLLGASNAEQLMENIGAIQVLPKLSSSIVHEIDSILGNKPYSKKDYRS

SMILES	cell count [1]	inhibition [1]	inhibition of aggregation [2]	nuclei count [2] [%]	inhibition [3]	nuclei count [3] [%]	fluorescence slope [4]	NADPH fluorescence slope [5]	slope [6]	inhibition [7]	inhibition [8]
CCOC(=O)N1CCN(C(c2ccc(Cl)cc2)c2sc3nc(C)nn3c2O)CC1 (configuration not stated)	709	-8% (inactive)	0.3% (inactive)	104	-25% (inactive)	106	-0.412 (inactive)	-3.7e-05 (inactive)	0.00503 (inactive)	9.66% (inactive)	19.5% (inactive)
CCOC(=O)C1CCN(c2c(NCCN3CCN(c4ccccc4)CC3)c(=O)c2=O)CC1	533	7.8% (inactive)	7.2% (inactive)	96.5	-115% (inactive)	95.9	-0.6 (inactive)	-1.7e-05 (inactive)	0.00543 (inactive)	1.01% (inactive)	28.4% (inactive)
COc1cc(S(=O)(=O)N2CCOCC2)ccc1NC(=O)COC(=O)C12CC3CC(CC(C3)C1)C2	533	-24.9% (inactive)	-8.6% (inactive)	108	27.1% (inactive)	89.4	-0.258 (inactive)	2.4e-06 (inactive)	0.00665 (inactive)	8.59% (inactive)	19.8% (inactive)
CCOc1ccc(C(=O)N2CCN(C(=O)c3ccco3)CC2)cc1OCC	558	-2.7% (inactive)	-6.8% (inactive)	111	28.1% (inactive)	93.4	-0.367 (inactive)	4.3e-05 (inactive)	0.00675 (inactive)	12% (inactive)	21.2% (inactive)
O=S(=O)(c1ccccc1)N1CCN(S(=O)(=O)c2ccccc2)C1	281	5.1% (inactive)	-0.4% (inactive)	95	-60.7% (inactive)	96.4	-0.337 (inactive)	-5.3e-05 (inactive)	0.00677 (inactive)	10.4% (inactive)	13.2% (inactive)
O=C(COC(=O)c1cc(-c2ccco2)nc2ccccc12)NCc1ccc2c(c1)OCO2	349	-18.2% (inactive)	-7.7% (inactive)	54	3.4% (inactive)	108	-0.407 (inactive)	-1.1e-05 (inactive)	0.00558 (inactive)	2.9% (inactive)	11.8% (inactive)
NC(=O)COC(=O)c1ccc(S(=O)(=O)N2CCCCCC2)cc1	449	-7.8% (inactive)	6.3% (inactive)	104	-17.6% (inactive)	116	-0.348 (inactive)	-6.2e-05 (inactive)	0.00701 (inactive)	11% (inactive)	14% (inactive)
